Drawing on PubChem BioAssay (NCATS), this text covers Potency for 44 molecules.

The target in test [1] is Aldehyde dehydrogenase, mitochondrial (Homo sapiens) (UniProt P05091). As to the kind of experiment: qHTS for Inhibitors of the Aldehyde Dehydrogenase Family (ALDH2) Primary screen (AID 2061308). Note: nearly all actives have a fitted effect of over 55% in size.
Test [2] has as its target Retinaldehyde dehydrogenase 3 (Homo sapiens) (UniProt P47895). As to the kind of experiment: qHTS for Inhibitors of the Aldehyde Dehydrogenase Family (ALDH1A3) Primary screen (AID 2061315). Background: qHTS replaces the single test concentration by a dilution series.

Structures are written as SMILES. Results filed as inconclusive are left out. A call without a number means that no potency is given here. Calls of active or inactive are those of the source. Calls come from the whole dose curve; as a rule, active = well fitted curve in the direction sought with a large enough effect; inconclusive = small, poorly fitted or top-dose-only effect, or another doubt; inactive = no such curve, though single readings can be large; an effect the other way counts as inactive or inconclusive.

Regarding `CCOC(=O)c1ccoc1-c1ccc2ncnc(NCc3csc(C)n3)c2c1`, the Potency result in test [1] and in test [2] was “inactive” in each case.
For `CC(C)n1cc(-c2ccc(Oc3ccccc3)cc2)c2c(N)ncnc21`, the Potency entry in test [1] and in test [2] was “inactive” in each case.
With `Nc1ccc2c(=O)n3nc(Nc4ccc5c(c4)CCC5)sc3nc2c1`, the Potency entry in test [1] and in test [2] was “inactive” each time.
On to `O=S(=O)(c1ccc2c(c1)OCCO2)N1C[C@@H]2C[C@H]1CN2S(=O)(=O)c1c(F)cccc1F`, for which the Potency entry in test [1] and in test [2] was “inactive” throughout.
`Cn1c2cc(B(O)O)sc2c2cnn(Cc3c(F)cccc3F)c(=O)c21`: the Potency entry in test [1] and in test [2] was “inactive” each time.
Consider `CCC(=O)NC(c1cc(Cl)c2cccnc2c1O)C1CC1` (stereo not drawn), for which the Potency entry in test [1] and in test [2] was “inactive” each time.
`NC(=O)C1CCN(c2nc(-c3ccccc3)cs2)CC1`: the Potency entry in test [1] and in test [2] was “inactive” in each case.
For the molecule `Cc1noc(C)c1-c1ccc2ncnc(NCC3CCCCN3C)c2c1` (stereo not drawn), the Potency result in test [1] and in test [2] was “inactive” each time.
Take `O=C([C@@H](Cc1ccc(O[S+](=O)([O-])c2ccccn2)cc1)N[S+](=O)([O-])c1cccc2cccnc12)N1CCN(c2ccccc2)CC1`: the Potency result in test [1] and in test [2] was “inactive” throughout.
As to `C#C[C@]1(O)CC[C@H]2[C@@H]3CCC4=C/C(=N/O)CC[C@@H]4[C@H]3CC[C@@]21CC`, the Potency entry in test [1] and in test [2] was “inactive” in each case.
Take `CCOc1ccc(CCNC(=O)C2COc3ccccc3O2)cc1OCC` (stereo not drawn): the Potency result in test [1] and in test [2] was “inactive” throughout.
For the molecule `COc1cc(F)c(S(=O)(=O)N2CCN(S(=O)(=O)c3ccco3)CC2)c(F)c1`, the Potency entry in test [1] and in test [2] was “inactive” throughout.
Turning to `O=S(=O)(c1ccc(C(F)(F)F)cc1)N1CCN(S(=O)(=O)c2ccc3c(c2)OCCO3)CC1`, the Potency result in test [1] and in test [2] was “inactive” each time.
As for `O=Cc1nc(Nc2cc(F)cc(F)c2)nc(NC2CCCC2)n1`, the Potency result in test [1] and in test [2] was “inactive” each time.
On to `COc1cccc(CNc2ccc(S(=O)(=O)Nc3cc(C)on3)cc2)c1O`, for which the Potency result in test [1] and in test [2] was “inactive” throughout.
With `Oc1ccc(CNc2nccc3ccccc23)c2cccnc12`, the Potency entry in test [1] and in test [2] was “inactive” each time.
For `O=C(Nc1ccc(-c2nc3ccccc3[nH]2)cc1)Nc1ccc2occc2c1`, the Potency result in test [1] and in test [2] was “inactive” throughout.
`Fc1ccccc1-c1nc(NCc2ccc(-c3cccnc3)cc2)c2ccccc2n1`: the Potency entry in test [1] and in test [2] was “inactive” throughout.
Turning to `Cc1ccc(S(=O)(=O)Nc2ccccc2C(=O)Nc2nccs2)cc1`, the Potency result in test [1] and in test [2] was “inactive” each time.
Take `CC1(C(=O)O)CCCC2(C)C3CCC4CC3(CCC12)CC4(O)CO` (stereo not drawn): the Potency entry in test [1] and in test [2] was “inactive” each time.
With `CC(C)c1cccc2c(-c3ccccc3)cc(-c3ccc(-c4ccc(C(=O)O)cc4)[nH]3)nc12`, the Potency result in test [1] and in test [2] was “inactive” in each case.
For `COc1ccccc1C(=O)NCCc1nc2ccccc2n1CCOc1ccc(C)cc1`, the Potency result in test [1] and in test [2] was “inactive” throughout.
Take `CCOc1ccc(CCNC(=O)c2cc3sccc3n2Cc2ccccc2)cc1OCC`: the Potency result in test [1] and in test [2] was “inactive” throughout.
Regarding `Cc1cccc(CNc2ncnc3ccc(-c4cccnc4)cc23)c1`, the Potency entry in test [1] and in test [2] was “inactive” in each case.
Consider `FC(F)(F)c1ccccc1-c1nc(NCc2ccc(C3CCCCC3)cc2)c2ccccc2n1`, for which the Potency result in test [1] and in test [2] was “inactive” throughout.
Consider `O=C(Nc1nc(-c2ccccc2)cs1)c1ccncc1NS(=O)(=O)c1ccc(F)cc1Cl`, for which the Potency result in test [1] and in test [2] was “inactive” in each case.
Regarding `Cc1cc(C)n2ncc(C(=O)NCc3ccccc3)c2n1`, the Potency entry in test [1] and in test [2] was “inactive” each time.
Consider `Cc1cnc(N2CCC(C(N)=O)CC2)nc1-c1cccc(N(C)C)c1`, for which the Potency entry in test [1] and in test [2] was “inactive” throughout.
As for `Cc1ccc(NC(=O)CSc2nnc(-c3cccc([S+](=O)([O-])N4CCCC4)c3)n2-c2c(C)cccc2C)cc1`, the Potency result in test [1] and in test [2] was “inactive” throughout.
`O=[S+]([O-])(Nc1ccc(-c2ccccc2)cc1)c1ccc(NCc2ccc(Cl)cc2O)cc1`: the Potency entry in test [1] and in test [2] was “inactive” each time.
Turning to `Cc1ccc(CCCn2c(CCNC(=O)C3CCCCC3)nc3ccccc32)cc1`, the Potency result in test [1] and in test [2] was “inactive” in each case.
As for `Cc1cc(NS(=O)(=O)Cc2ccc(NC(=O)Cc3ccc(Cl)c(Cl)c3)cc2)no1`, the Potency result in test [1] and in test [2] was “inactive” throughout.
Consider `CC1=C(C(=O)Nc2nc3ccccc3s2)C(c2nn(C)cc2Cl)N=C(Nc2nc3ccccc3o2)N1` (stereo not drawn), for which the Potency entry in test [1] and in test [2] was “inactive” each time.
On to `COc1ccc(C2N=C(Nc3nc4ccccc4o3)NC3=C2C(=O)CCC3)cc1` (stereo not drawn), for which the Potency result in test [1] and in test [2] was “inactive” in each case.
Take `Cc1ccc(N2CCC(CNc3nc(-c4ccccc4C(C)C)ncc3F)CC2)cn1`: the Potency result in test [1] and in test [2] was “inactive” throughout.
Consider `Cc1noc(C)c1-c1ccc2ncnc(NCc3ccc(C(F)(F)F)o3)c2c1`, for which the Potency result in test [1] and in test [2] was “inactive” each time.
For the molecule `Cc1nnc2sc(-c3cccc(NC(=O)c4ccc(-c5cccc(Cl)c5)o4)c3)nn12`, the Potency result in test [1] and in test [2] was “inactive” in each case.
With `CCCCNc1nc(C)nc2c1nc(-c1ccccc1)n2CC1CCN(C)CC1`, the Potency result in test [1] and in test [2] was “inactive” each time.
For the molecule `O=C1CCc2cc(S(=O)(=O)Nc3cccc(F)c3)ccc2N1`, the Potency result in test [1] and in test [2] was “inactive” in each case.
With `Cc1ccc(C)c(OC2=NS(=O)(=O)c3ccccc32)c1`, the Potency entry in test [1] and in test [2] was “inactive” in each case.
For `N=c1c2c(ccn1CCCCc1ccccc1)Oc1ccc3ccccc3c1C2c1ccccc1` (stereo not drawn), the Potency result in test [1] and in test [2] was “inactive” in each case.
On to `Cc1cc(NC(=O)Nc2nnc(-c3cccnc3)s2)ccc1Cl`, for which the Potency entry in test [1] and in test [2] was “inactive” in each case.
On to `N#Cc1nc(-c2cccc3ccccc23)oc1NC1COC1`, for which the Potency entry in test [1] and in test [2] was “inactive” in each case.
Regarding `Cc1cc2c(s1)c1cnn(Cc3ccccc3C)c(=O)c1n2C`, the Potency entry in test [1] and in test [2] was “inactive” each time.
